Hit rate of the full screen: of about 2,500 compounds, about 1,500 (60%) were called active.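 Rule for the calls: active = duplicate-averaged ratio beyond 3 SD from buffer wells, up or down, though filed actives are nearly all decreases; inactive = the rest.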 So high a share suggests a set chosen from earlier hits. Only a sample is shown.

This assay is described as follows: membrane potential response in parental HEK293 cells, counter-screen for CHT activator project, cell-based, membrane potential dye (AID 623908). To be noted: parental HEK293, membrane potential dye fluorescence (FDSS); at 10 µM; measured after EC20 choline addition. Background: Counterscreens check selectivity or assay interference.
Consider `COc1ccc2nc(/N=C(\N)NC(=O)Nc3ccccc3)nc(C)c2c1`, for which the ratio readout change is -41.4 (active).
Turning to `COc1ccc([N+](=O)[O-])cc1N(CC(O)CN(CC(C)C)CC(C)C)S(=O)(=O)c1ccc(C)cc1` (stereo not drawn), the ratio readout change entry was “inactive”.
The value for `CC1=CC(C)(C)N(C(=O)CSc2nnc(-c3ccccc3)o2)c2ccc(C)cc21` was “inactive”; that for `Cc1cccn2c(=O)c3cc(C#N)c(=O)n(CCCN4CCOCC4)c3nc12` was -48.2 (active); that for `C[C@H]1CCC(=O)N([C@H](CSc2ccccc2)Cc2ccccc2)CC1` was “inactive”.
Regarding `Cc1cc(=O)oc2cc(OCCC[n+]3ccccc3)ccc12`, the ratio readout change was -59.3 (active).
The value for `O=C(Nc1ccncc1)c1ccc(Cl)c([N+](=O)[O-])c1` was -45.8 (active).
As to `COC(=O)c1sc(C(F)(F)F)c(-c2ccccc2)c1S(=O)(=O)N(C)C`, the ratio readout change result was “inactive”.
In the case of `CCOC(=O)c1cn(CC)c2cc(F)c(F)cc2c1=O`, the ratio readout change was -63.5 (active).
The value for `COc1ccc(CC2c3cc(OC)c(OC)cc3CC[N+]2(C)CCC(=O)OCCCCCOC(=O)CC[N+]2(C)CCc3cc(OC)c(OC)cc3C2Cc2ccc(OC)c(OC)c2)cc1OC` (stereo not drawn) was -31.4 (active); that for `COc1nc(N=C(N)N)nc2c(C)cccc12` was -78.8 (active).
On to `O=C(c1ccc(F)c(S(=O)(=O)N2CCOCC2)c1)N(CCc1ccccc1)Cc1ccccc1`, for which the ratio readout change entry was “inactive”.
`C=CCNc1nnc(C)c2ccccc12`: the ratio readout change is -50.7 (active).
With `Cn1c(=O)n(Cc2ccco2)c(=N)c2c3c(sc21)CCCC3`, the ratio readout change was -31.5 (active).
Consider `COc1ccc(C(O)(C2CCCCC2)C(CN2CCCC2)c2ccccc2)cc1` (stereo not drawn), for which the ratio readout change result is “inactive”.
The value for `Clc1ccc(C[n+]2cc(-c3ccc(Cl)cc3)n3c2CCC3)cc1` was -46 (active); that for `O=C(NCCC1=CCCCC1)C1CCN(Cc2cnn(-c3ccccc3)c2-n2cccc2)CC1` was “inactive”; that for `COc1cc2c(cc1OC)C(Nc1ccc(S(N)(=O)=O)cc1)=NC(C)(C)C2` was -78.3 (active).
As for `CC(C)CC(COCc1ccc(Cl)cc1)N1CCN(C(=O)c2ccc(C(F)(F)F)cc2)CCC1=O` (stereo not drawn), the ratio readout change result is “inactive”.
For the compound `CCOC(=O)c1cccnc1NC(=O)c1ccncc1`, the ratio readout change was -20.3 (active).
For the compound `CN(C)c1cc[n+](Cc2ccccc2)cc1`, the ratio readout change is -40.2 (active).
The value for `O=C1c2ccccc2C(=O)c2c1cccc2N1CCN(CCO)CC1` was -73.9 (active); that for `Cc1ccc(C(=O)c2ccc(N3CCN(C)CC3)c([N+](=O)[O-])c2)cc1` was “inactive”.
Regarding `Nc1ccccc1SCc1cc([N+](=O)[O-])cc2c1OCOC2`, the ratio readout change result was “inactive”.
`Cc1ccccc1C(=O)NCC(c1ccco1)N1CCc2ccccc21` (stereo not drawn): the ratio readout change entry is “inactive”.
Consider `COc1ccccc1NC(=O)CN(c1ccccc1OC)S(=O)(=O)c1ccccc1`, for which the ratio readout change result is “inactive”.
On to `CC(=O)c1ccccc1OCc1ccc(C(=O)c2ccccc2)cc1`, for which the ratio readout change result is “inactive”.
As for `CCN1CCN(c2ccc([N+](=O)[O-])cc2C(=O)c2ccc(Cl)cc2)CC1`, the ratio readout change entry was “inactive”.
For `O=C(C1=C(O)C(=O)N(Cc2ccccc2)C1c1ccco1)c1ccco1` (stereo not drawn), the ratio readout change entry is “inactive”.
Next, `CCN1CCCC1CNC(=O)c1cc2c(=O)n(C)c3ccccc3c2n1C` (stereo not drawn): -28 (active); `CC1(C)Cc2c(sc3nc4n(c(=N)c23)CCCCC4)CO1`: -42.5 (active); `C[C@]1(C(=O)NCCc2c[nH]c3ccccc23)C=C[C@@H](Cc2ccccc2)N1C(=O)c1ccccc1`: “inactive”.
Regarding `CN1CCN(c2nc(Nc3ccc(O)cc3)nc3ccccc23)CC1`, the ratio readout change was -71.3 (active).
Consider `Cc1c(CCOC(=O)CC23CC4CC(CC(C)(C4)C2)C3)sc[n+]1Cc1ccc([N+](=O)[O-])cc1`, for which the ratio readout change is -47 (active).
In the case of `Cc1ccc(-n2c(C)cc(/C=N\NC(=O)CC(=O)NC(C)C)c2C)cc1`, the ratio readout change result is “inactive”.
`Cc1nc2ccccc2c2oc(C(=O)NCCCN3CCC(C)CC3)cc12`: the ratio readout change is -28.4 (active).
In the case of `COc1ccccc1NC(=O)C1=C(C)Nc2nc3ccccc3n2C1c1cccs1` (stereo not drawn), the ratio readout change entry was “inactive”.
The value for `Cc1ccc(C(=O)C[n+]2cc(-c3ccccc3)n3c2CCCCC3)cc1` was “inactive”; that for `CCn1cc(S(=O)(=O)c2cccc(C)c2)c(=O)c2cc(F)c(N3CCN(C)CC3)cc21` was -55.2 (active).
`COc1ccc(Nc2nnc(C)c3ccccc23)cc1`: the ratio readout change is -50.6 (active).
As for `COC(=O)c1ccc(C(NC(=O)OCc2ccccc2)/C(C)=C/[C@@H](C)C(=O)NCc2ccc(OC)c(OC)c2)cc1` (stereo partly drawn), the ratio readout change result was “inactive”.
`Cc1nnc(C)c2c(C)n(N)c(C)c12`: the ratio readout change is -51.8 (active).
Turning to `COc1cc2c(cc1OC)C(c1cccc([N+](=O)[O-])c1)=NCC2`, the ratio readout change was -64.5 (active).
With `COc1cc2nc(N3CCN(C(=O)[C@@H]4CCCO4)CC3)nc(N)c2cc1OC`, the ratio readout change is -39.5 (active).
On to `CCN(CC)CCC(c1cc(OC)c(OC)c(OC)c1)c1c(OC)cc(OC)c2c(-c3ccccc3)cc(=O)oc12` (stereo not drawn), for which the ratio readout change was -25.5 (active).
On to `N#C/C(=C\c1ccc(-c2cccc([N+](=O)[O-])c2)o1)C(=O)NCCN1CCOCC1`, for which the ratio readout change is -21.1 (active).
With `CCCCN(CCCC)CC(O)Cn1c2ccccc2c(=O)c2ccccc21` (stereo not drawn), the ratio readout change is -21.9 (active).
For the compound `Cc1ccc(-n2c(SCC(=O)N3c4ccccc4Sc4ccccc43)nnc2-c2ccncc2)cc1`, the ratio readout change result is “inactive”.
In the case of `Cc1nc(N=C(N)N)nc2c(C)cccc12`, the ratio readout change is -65.7 (active).
`COc1ccc(Cn2c(-c3ccc(Cl)cc3)c[n+]3ccccc23)cc1`: the ratio readout change is -66.1 (active).
Regarding `Cc1cc2c(cc1C)[n+](C)cn2CC(O)COCC1CC=CCC1` (stereo not drawn), the ratio readout change was -37.2 (active).
Turning to `Cc1c(C)c2c(OCC(=O)N[C@@H](C(=O)O)c3ccccc3)cc3c(c2oc1=O)CCC(C)(C)O3`, the ratio readout change result is “inactive”.
As for `CN(C)/C=C/C(=O)c1cnc2sccn2c1=O`, the ratio readout change was -39.9 (active).
Next, `CCOc1ccc(C2c3[nH]c4ccccc4c3CCN2Cc2cccn2-c2ncccn2)cc1` (stereo not drawn): “inactive”; `Clc1ccc(COn2c(-c3ccc(Cl)cc3Cl)nc3ncccc32)cc1`: “inactive”; `O=C(COC(=O)C1CCN(S(=O)(=O)c2ccc3c(c2)OCCO3)CC1)Nc1ccccc1OC(F)F`: “inactive”.
For `CN1CCc2c(sc3c2c(NCc2ccco2)nc2nnnn23)C1`, the ratio readout change was -34.6 (active).
On to `Cc1ccc2c(c1)N(CC(=O)N(Cc1ccccn1)Cc1ccco1)C(=O)C(C(C)C)O2` (stereo not drawn), for which the ratio readout change entry was “inactive”.
As to `O=[N+]([O-])c1ccc(N2CCNCC2)cc1NCc1cccnc1`, the ratio readout change is -59.8 (active).
On to `CCN(CC)CCCNC(=O)c1cn(C)c2ccc(S(=O)(=O)N(C)C3CCCCC3)cc2c1=O`, for which the ratio readout change was -36.4 (active).
As to `CCCCn1c(N)c(N(CCC(C)C)C(=O)c2ccc(COc3ccccc3)o2)c(=O)[nH]c1=O`, the ratio readout change entry is “inactive”.
Next, `Cn1c(=NC(=O)c2cnccn2)sc2ccccc21`: -49.1 (active); `Cn1c(=O)[nH]c(=O)c2c1nc(N1CCN(CCO)CC1)n2CCSc1nc2ccccc2s1`: -48.2 (active).
`CC(Nc1nc(N2CCN(CCO)CC2)nc2ccccc12)c1ccccc1` (stereo not drawn): the ratio readout change was -58.8 (active).
The value for `CC(Sc1nc2ccccc2c(=O)n1Cc1ccco1)C(=O)c1ccccc1` (stereo not drawn) was “inactive”; that for `N#Cc1ccc(/C=C2\CCn3c2nc2cc(C(=O)O)ccc2c3=O)cc1` was -55.3 (active); that for `O=Cc1ccc(OCc2cn3ccccc3n2)cc1` was -38.8 (active).
The value for `COc1ccccc1NC(=O)CSc1nnc(-c2ccoc2C)n1CCc1ccccc1` was “inactive”; that for `Cc1cc(NC(=O)c2cnn3cccnc23)n(-c2ccccc2)n1` was -40.8 (active); that for `CC(C)(C)Nc1nc(-c2ccccn2)nc2ccccc12` was -76.9 (active).
In the case of `CN1CCN(c2cc3c(cc2F)c(=O)c(C(=O)O)cn3CCF)CC1`, the ratio readout change is -29.7 (active).
Next, `Cn1c(=O)n(C)c2cc(C(=O)Nc3ccc4c(c3)OCO4)ccc21`: -33.9 (active); `COc1cccc(C(=O)NC(=O)Nc2nc(C)cc(C(F)(F)F)n2)c1`: -43.4 (active).
`CCN1/C(=C/c2ccc3ccc(C)cc3[n+]2CC)Sc2ccccc21`: the ratio readout change result was “inactive”.
`CCN1C(=NCCc2cccnc2)N[C@@H](c2ccccc2)[C@H](C(=O)OC)[C@H]1C`: the ratio readout change result is “inactive”.
As for `Cc1nc2ccccc2c(=O)n1CCCn1ccnc1`, the ratio readout change result is “inactive”.
Regarding `CCCCCCCCCCOC(=O)Cn1c(COc2ccc(C)cc2)[n+](C)c2ccccc21`, the ratio readout change is -48.3 (active).
On to `COc1ccc2c(c1)cc1n2CCN=C1NN`, for which the ratio readout change is -53.2 (active).
The value for `Nc1scc[n+]1Cc1cccc2cccnc12` was -43.3 (active).
With `Cc1cc(=O)oc2c(C)c(OC(C)C(=O)NC3CCN(Cc4ccccc4)CC3)ccc12` (stereo not drawn), the ratio readout change is -52.2 (active).
For the compound `Cc1nnc(-c2ccc(Oc3ccc(C)c(C)c3)c([N+](=O)[O-])c2)o1`, the ratio readout change result is “inactive”.
Regarding `COc1ccc(Nc2cc(C)nc(-n3nc(C)cc3C)n2)cc1`, the ratio readout change result was “inactive”.
As to `N=c1c2c3c(sc2ncn1CCCN1CCOCC1)CCCCC3`, the ratio readout change is -59.9 (active).
Next, `CCn1c(/C=C/Nc2ccccc2)[n+](CC)c2ccc(C(=O)OCC(F)(F)F)cc21`: -82.7 (active); `Cc1nc2c(-c3ccccc3)c(C)[nH]n2c(=O)c1Cl`: “inactive”; `O=C(Nc1ccccc1N1CCN(c2ccccc2)CC1)c1cccc(F)c1`: “inactive”.
Consider `O=C(c1ccccc1F)N(Cc1ccccc1)Cc1ccccc1`, for which the ratio readout change result is “inactive”.
Turning to `O=C(CCC1CCN(C(=O)c2cccc(Cl)c2F)CC1)Nc1ccccc1`, the ratio readout change entry was “inactive”.
As to `CCCCCCCCCCOC(=O)Cn1c(COc2cccc(OC)c2)[n+](C)c2ccccc21`, the ratio readout change was -43.3 (active).
For the compound `CN(C)c1ccnc(Nc2ccc(F)cc2)c1C#N`, the ratio readout change is -45.1 (active).
As for `CN(C)c1cc(N)c2ccccc2n1` (tested in a mixture with another compound), the ratio readout change was -62.3 (active).
As to `CC(=O)N1CC[n+]2c(-c3ccc([N+](=O)[O-])cc3)csc21`, the ratio readout change was -25.4 (active).
Regarding `N=c1c2c3c(sc2ncn1N)CCCCC3`, the ratio readout change is -39.8 (active).

Source of the values: PubChem BioAssay AID623908 (Johns Hopkins Ion Channel Center, 2012).
